The values that follow come from the supplement of paper PMC5407854, “Inhibitor of ppGalNAc-T3-mediated O-glycosylation blocks cancer cell invasiveness and lowers FGF23 levels” (eLife, 2017).

Whole data set: some 1,700 compounds, median “T2 sensor activation Q score (MG/GFP ratio z-score vs DMSO controls)” near 0.3, cut for the highest 2% near 1.9. Shown is part of a subset that was picked to be rich in the highest values.

The test system of this assay is ppGalNAc-T2 sensor. Kind of assay: T2 sensor activation Q score (MG/GFP ratio z-score vs DMSO controls) (SD units); higher = more sensor activation (inhibition of ppGalNAc-T2 glycosylation). The following applies: HEK293 sensor cells; 10 µM; 6 h. The procedure:
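Cells were treated with compound at 10 uM for 6 h, then MG/GFP ratio was read by flow cytometry (10,000 cells per well, duplicate wells). Q = (R - R_neg)/SD_neg relative to DMSO vehicle controls; the signal rises when the glycosyltransferase is inhibited.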
`CC12CCC3C(CCC4Cc5[nH]c6ccccc6c5CC43C)C1CCC2O` (stereo not given): the “T2 sensor activation Q score” value was 0.65.
As for `C=Cc1cc(OC)c2c(c1)c(=O)oc1c2cc(OC)c2c(O)ccc(C3OC(C)C(O)C(C)(O)C3O)c21` (stereo not given), the figure is -0.15; as for `Cn1cnc([N+](=O)[O-])c1N=C(N)N`, 2.2.
Turning to `O=C1/C(=C\c2ccccc2)C2OCC=C3CN4CCC56c7ccccc7N1C5C2C3CC46` (stereo not given), the “T2 sensor activation Q score” value is 0.15.
As for `O=C1CCC2(O)[C@@H]3Cc4ccc(O)c5c4[C@]2(CCN3Cc2ccoc2)C1O5` (stereo not given in full), the figure is 0.3.
In the case of `O=C1N[C@H]2[C@H](O)[C@H](O)[C@@H](O)[C@H](O)[C@@H]2c2cc3c(c(O)c21)OCO3` it was 2.6; in that of `CN1CCN(c2ccc([N+](=O)[O-])c3no[n+]([O-])c23)CC1`, 0.1.
Take `CC12CCC3c4ccc(OC(=O)N(CCCl)CCCl)cc4CCC3C1CCC2O` (stereo not given): the “T2 sensor activation Q score” value worked out at -0.35.
For `CCC(N)Cc1c[nH]c2ccccc12` (stereo not given), the “T2 sensor activation Q score” value is 1.2.
As for `CC(Cc1ccccc1)NC(N)=O` (stereo not given), the figure is 1.8; as for `O=C1C[C@@H]2OCC=C3C[N+]4([O-])CC[C@]56c7ccccc7N1[C@H]5[C@H]2[C@H]3C[C@@H]64` (stereo not given in full), 1.95; as for `COc1cc2c(cc1O)C[C@H]1c3c(cc(O)c(OC)c3-2)CCN1C`, 0.75.
Regarding `Cc1c(C(=O)c2ccccc2)c2ccccc2n1C`, the “T2 sensor activation Q score” value turned out to be 1.75.
In the case of `O=C1N(c2nncs2)CCN1[N+](=O)[O-]` it was 1.2.
In the case of `Cc1c(CCN)ccc2c1[nH]c1ccccc12` it was 0.7; in that of `CN1CCC(c2c[nH]c3ccccc23)C1` (stereo not given), 0.5; in that of `CN1CCN(c2nc(N)c(Br)c(Cl)n2)CC1`, 0.8.
In the case of `CCC(C)c1cnc(CC(C)C)c(=O)n1O` (stereo not given) it was -0.75; in that of `NCCCNCCSP(=O)(O)O`, -0.45; in that of `COc1ccc2c(c1)C13CCN(C)C(C2)C1CCC1(C3)OCCO1` (stereo not given), 2.
In the case of `COc1ccc2c(c1O)[C@]13CCN(C)[C@H](C2)[C@@H]1CCC(=O)C3`, the “T2 sensor activation Q score” value was -0.1.
In the case of `COc1ccc(CCNC2(C#N)CCCCC2)cc1OC` it was -0.65; in that of `C=CCN1CCC23c4c5ccc(O)c4OC2C(=O)CCC3(O)C1C5` (stereo not given), 2.2; in that of `Cc1ncc([N+](=O)[O-])n1CCOC(N)=O`, -0.85.
As for `COC[C@H]1OC(=O)c2coc3c2[C@@]1(C)C1=C(C3=O)[C@@H]2CCC(=O)[C@@]2(C)C[C@H]1OC(C)=O`, the “T2 sensor activation Q score” value came to 2.1.
In the case of `CC(C)CC(NC=O)C(=O)O.COc1cc2c(cc1OC)C13CCN4CC5=CCOC6CC(=O)N2C1C6C5CC43` (stereo not given) it was 1.3; in that of `c1cc(C2N3CCCN2CC3)ccn1` (stereo not given), -0.3.
Consider `CCCC(=O)N(C)C1=Nc2ccc(Cl)cc2C(c2ccccc2)=[N+]([O-])C1`, for which the “T2 sensor activation Q score” value came out at 0.
Turning to `NN=C1C(Cl)=C(Cl)C(Cl)=C1Cl`, the “T2 sensor activation Q score” value is -0.35.
Take `O=P(Oc1ccccc1)(Oc1ccccc1)c1ccccc1`: the “T2 sensor activation Q score” value was -3.1.
In the case of `CC1CC(C)OP(=O)(OCCC#N)O1` (stereo not given) it was 0.35; in that of `OCC1CN1C1CCCCC1` (stereo not given), 2.1; in that of `CC12CCC3C(CC=C4CC(O)CCC43C)C1C/C(=C\N1CCCC1)C2=O` (stereo not given), 0.15.
In the case of `Cc1ccccc1-n1c(C=Cc2ccccn2)nc2ccccc2c1=O`, the “T2 sensor activation Q score” value amounted to -1.
On to `Cn1cnc([N+](=O)[O-])c1Sc1n[nH]c(N)n1`, for which the “T2 sensor activation Q score” value stood at 1.8.
